Inhibition data for 34 molecules are collected here from ChEMBL document CHEMBL4513141, “CO-ADD screening of NIH (USA) - Clinical Collection” (2021).

Potency and affinity values are given separately.

This test has as its system Cryptococcus neoformans. As to conditions: Concentration 20 uM; ASSAY_TEST Inhibition of Fungal Growth; detection method Resazurin; Absorption (OD600-OD570); plate type 384well; NBS; CORNING #3640.
`O=C(O)CCCc1ccc(N(CCCl)CCCl)cc1` [CHLORAMBUCIL]: the Inhibition is 0.85%.

For the molecule `CN1CCN(C2=Nc3cc(Cl)ccc3Nc3ccccc32)CC1` [CLOZAPINE], the Inhibition is reported as -5.79%.

Consider `CN1[C@@H]2CC[C@H]1CC(OC(=O)C(CO)c1ccccc1)C2` (some centres undefined), for which the Inhibition was -0.25%.

With `CN1CCN(C(=O)O[C@H]2c3nccnc3C(=O)N2c2ccc(Cl)cn2)CC1` [ESZOPICLONE], the Inhibition was 4.31%.

As to `NS(=O)(=O)c1cc(C2(O)NC(=O)c3ccccc32)ccc1Cl` (centres undefined) [CHLORTHALIDONE], the Inhibition is -1.27%.

Turning to `O=C(O)C(Cl)Cl` [DICHLOROACETIC ACID], the Inhibition was -3.9%.

For the molecule `CN/C(=N\CCSCc1nc[nH]c1C)NC#N` [CIMETIDINE], the Inhibition worked out at 2.1%.

Turning to `C[C@H](CCC(=O)O)[C@H]1CC[C@H]2[C@@H]3C(=O)C[C@@H]4CC(=O)CC[C@]4(C)[C@H]3CC(=O)[C@]12C` [DEHYDROCHOLIC ACID], the Inhibition stood at 2.23%.

As for `CCOC(=O)c1ncn2c1CN(C)C(=O)c1cc(F)ccc1-2` [FLUMAZENIL], the Inhibition is given as -8.54%.

As for `Cc1ccnc2c1NC(=O)c1cccnc1N2C1CC1` [NEVIRAPINE], the Inhibition is on record as -2.57%.

With `CCOC(=O)c1cncn1[C@H](C)c1ccccc1` [ETOMIDATE], the Inhibition came to 0.21%.

Regarding `Cl.FC(F)(F)c1cccc(N2CCNCC2)c1` [N- (3-TRIFLUOROMETHYLPHENYL)PIPERAZINE HYDROCHLORIDE (TFMPP)], the Inhibition is -3.92%.

Turning to `COc1ccc2[nH]cc(C3=CCNCC3)c2c1.COc1ccc2[nH]cc(C3=CCNCC3)c2c1.O=C(O)CCC(=O)O`, the Inhibition is given as -20.08%.

With `CC(C)C(=O)Nc1ccc([N+](=O)[O-])c(C(F)(F)F)c1` [FLUTAMIDE], the Inhibition worked out at 1.08%.

For `C#CCN(C)[C@H](C)Cc1ccccc1.Cl` [SELEGILINE HYDROCHLORIDE], the Inhibition was 1.77%.

In the case of `CCN(C(C)=O)c1cccc(-c2ccnc3c(C#N)cnn23)c1` [ZALEPLON], the Inhibition was -1.32%.

As to `CCN(CC)CCOC(=O)C(O)(c1ccccc1)c1ccccc1.Cl`, the Inhibition is -7.17%.

Regarding `COc1ccc(C(CN(C)C)C2(O)CCCCC2)cc1.Cl` (centres undefined) [VENLAFAXINE HYDROCHLORIDE], the Inhibition is -9.68%.

With `COC(=O)C1=C(C)NC(C)=C(C(=O)OC)C1c1ccccc1[N+](=O)[O-]` [NIFEDIPINE], the Inhibition is recorded as -4.99%.

With `CN1C(=O)COc2c(C(=O)NC3CN4CCC3CC4)cc(Cl)cc21.Cl` (centres undefined), the Inhibition was -3.23%.

For the molecule `O.O=P1(N(CCCl)CCCl)NCCCO1` (centres undefined) [CYCLOPHOSPHAMIDE], the Inhibition is listed as 1.2%.

As for `O=C1Nc2ccc(Cl)cc2C(c2ccccc2Cl)=NC1O` (centres undefined) [LORAZEPAM], the Inhibition is -2.1%.

For `CCCN1C[C@H](CSC)C[C@@H]2c3cccc4[nH]cc(c34)C[C@H]21.CS(=O)(=O)O` [PERGOLIDE MESYLATE], the Inhibition was -3.89%.

Turning to `C=C1C[C@@H]2[C@H](CC[C@]3(C)C(=O)CC[C@@H]23)[C@@]2(C)C=CC(=O)C=C12` [EXEMESTANE], the Inhibition is listed as -8.06%.

In the case of `O=C1CN=C(c2ccccc2)c2cc([N+](=O)[O-])ccc2N1` [NITRAZEPAM], the Inhibition worked out at 1.38%.

`COC(=O)N1CCN(C(=O)Cc2ccc(Cl)c(Cl)c2)C(CN2CCCC2)C1.O=C(O)/C=C/C(=O)O` (centres undefined): the Inhibition was -1.96%.

For `C[C@]12CCC(=O)C=C1CC[C@@H]1[C@@H]2CC[C@@]2(C)[C@H]1CC[C@]2(C)O` [METHYLTESTOSTERONE], the Inhibition is 0%.

Consider `CS(=O)(=O)O.O=C(O[C@@H]1C[C@@H]2C[C@H]3C[C@H](C1)N2CC3=O)c1c[nH]c2ccccc12`, for which the Inhibition is 1.75%.

Turning to `Cl.NCC(O)c1ccc(O)c(O)c1` (centres undefined), the Inhibition is -2.98%.

On to `Brc1c(NC2=NCCN2)ccc2nccnc12` [BRIMONIDINE], for which the Inhibition is recorded as -1.44%.

On to `C[N+]1(C)CCC(OC(=O)C(O)(c2ccccc2)C2CCCC2)C1.[Br-]` (centres undefined) [GLYCOPYRRONIUM BROMIDE], for which the Inhibition is recorded as -2.52%.

For `COc1ccc(CCN)cc1OC`, the Inhibition is recorded as -1.54%.

In the case of `CC(C)NCC(O)c1ccc(O)c(O)c1.Cl` (centres undefined) [ISOPROTERENOL HYDROCHLORIDE], the Inhibition amounted to 0.22%.

Consider `COc1cc(N)c(Cl)cc1C(=O)NC1CN2CCC1CC2.Cl.O` (centres undefined) [ZACOPRIDE HYDROCHLORIDE], for which the Inhibition is listed as 0.38%.
